# In PubChem BioAssay:
# Activity calls are given as the source filed them. Cut-off read from the data, not from the text of the source, unless noted: active = inhibition above about 80%; inactive = the rest.
# Assays:
# [1] = LFS_MB_P medulloblastoma growth inhibition, cell-based, chromothripsis tumors, cisplatin or BGB combos (AID 1671449); conditions: LFS_MB_P medulloblastoma cells;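 note: cells exposed for 96 hours; 0% = vehicle DMSO and 100% = killing by high DMSO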
# [2] = HDN33 neuroblastoma growth inhibition, cell-based, chromothripsis tumors, cisplatin or BGB combos (AID 1671450); conditions: HDN33 neuroblastoma cells, stronger effect = higher value;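 note: cells exposed to compound for four days; 0% = vehicle DMSO and 100% = cell killing by high DMSO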
# [3] = ICB984 medulloblastoma cell growth inhibition, synergistic combos for chromothripsis tumors, cisplatin or BGB combos (AID 1671451; call rule not given here;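 note: cells exposed for 96 hours before readout; 0% = vehicle DMSO and 100% = killing by high DMSO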); conditions: ICB984 medulloblastoma cells, drug combinations, stronger effect = higher value
# [4] = LFS_MB_1R medulloblastoma cell growth inhibition, synergistic combos for chromothripsis tumors, cisplatin or BGB combos (AID 1671452); conditions: LFS_MB_1R medulloblastoma cells, stronger effect = higher value;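 note: cells exposed for 96 hours before readout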
# [5] = HTB85 osteosarcoma cell growth inhibition, synergistic combos for chromothripsis tumors, BGB or cisplatin IC20 combos (AID 1671453); conditions: HTB85 osteosarcoma cells, drug combinations, stronger effect = higher value;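 note: cells exposed for 96 hours before readout; 0% = vehicle DMSO and 100% = high DMSO killing control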
# [6] = CRL2098 osteosarcoma cell growth inhibition, synergistic combos for chromothripsis tumors, BGB or cisplatin IC20 combos (AID 1671454); conditions: CRL2098 osteosarcoma cells, drug combinations, stronger effect = higher value;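 note: cells exposed for 96 h before readout; 0% = vehicle DMSO and 100% = killing by high DMSO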
# [7] = HD-MB03 medulloblastoma cell growth inhibition, synergistic combos for chromothripsis tumors, BGB or cisplatin IC20 combos (AID 1671455; in the data active = inhibition above about 83%;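 note: 0% = vehicle DMSO and 100% = high DMSO as cytotoxic control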); conditions: HD-MB03 medulloblastoma cells, stronger effect = higher value
# [8] = UWB1.289 ovarian carcinoma cell growth inhibition, synergistic combos for chromothripsis tumors, BGB or cisplatin combos (AID 1671456); conditions: UWB1.289 ovarian carcinoma cells, stronger effect = higher value;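 note: cells exposed to compound for four days; 0% = vehicle DMSO and 100% = killing by high DMSO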
# [9] = LFS_MB_2R medulloblastoma cell growth inhibition, synergistic combos for chromothripsis tumors, cisplatin combos (AID 1671457); conditions: LFS_MB_2R medulloblastoma cells, stronger effect = higher value;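 note: cells exposed to compound for four days before readout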
# [10] = MDA-MB-436 breast carcinoma cell growth inhibition, synergistic combos for chromothripsis tumors, BGB or cisplatin combos (AID 1671458; call rule not given here;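 note: cells exposed for 96 hours; 0% = vehicle DMSO and 100% = killing by high DMSO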); conditions: MDA-MB-436 breast carcinoma growth inhibition, drug combinations, stronger effect = higher value
# [11] = UWB1.289_BRCA1 ovarian cancer growth, cell-based, BGB or cisplatin combinations (AID 1671459); conditions: UWB1.289 BRCA1 ovarian carcinoma, drug combinations, stronger effect = higher value
# [12] = human astrocyte viability loss, single and combined drugs, cytotoxicity control for chromothriptic childhood tumor combination screen, cell-based, BGB or cisplatin IC20 combos (AID 1671460); conditions: Human astrocytes, drug combinations, stronger effect = higher value;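 note: cells exposed to compounds for 96 hours before viability readout; 0% = vehicle and 100% = killing control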
# [13] = growth inhibition of BT084 medulloblastoma cells, cell-based, ICGC_MB145, cisplatin and BGB IC40 combos (AID 1671461); conditions: drug combinations, stronger effect = higher value;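 note: cells exposed to drugs for 96 hours; 0% = vehicle DMSO and 100% = high DMSO full killing control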
# [14] = growth inhibition of RCMB18 medulloblastoma cells, cell-based, cisplatin and BGB IC40 combos (AID 1671462); conditions: stronger effect = higher value;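 note: cells exposed to compound for four days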
# [15] = growth inhibition of CRL1545 osteosarcoma cells, cell-based, cisplatin and BGB IC20 combos (AID 1671464); conditions: stronger effect = higher value;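 note: cells exposed to compound for 96 hours before readout; 0% = vehicle DMSO and 100% = high DMSO killing control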
# [16] = at 0.5 µM, stronger effect = higher value
# [17] = measured here: combination with BGB IC20, at 0.005 µM
# [18] = measured here: combination with BGB IC40, at 0.005 µM
# [19] = measured here: combination with BGB IC40, at 0.05 µM
# [20] = measured here: combination with cisplatin, at 0.5 µM, stronger effect = higher value
# [21] = measured here: combination with cisplatin, at 5 µM, stronger effect = higher value
# [22] = measured here: with BGB IC20 combination, at 0.5 µM
# [23] = measured here: with cisplatin IC20 combination, at 0.5 µM
# [24] = measured here: 5 uM single agent, at 5 µM
# [25] = measured here: combination with cisplatin, at 0.5 µM
# [26] = measured here: combination with cisplatin, at 5 µM
# [27] = measured here: with BGB IC20, at 0.5 µM
# [28] = measured here: with BGB IC20, at 5 µM
# [29] = measured here: with cisplatin IC20, at 0.5 µM
# [30] = measured here: with cisplatin IC20, at 5 µM
# [31] = measured here: combination with BGB at IC20, at 0.5 µM
# [32] = measured here: combination with cisplatin at IC20, at 0.5 µM
# [33] = measured here: combo with BGB at IC20, at 0.5 µM
# [34] = measured here: combo with cisplatin at IC20, at 0.5 µM
# [35] = measured here: inhibition with BGB combination, at 0.05 µM
# [36] = measured here: inhibition with cisplatin combination, at 0.05 µM
# [37] = measured here: BGB combination, at 0.5 µM
# [38] = measured here: BGB combination, at 5 µM
# [39] = measured here: cisplatin combination, at 0.5 µM
# [40] = measured here: cisplatin combination, at 5 µM
# [41] = BGB combination, concentration series, at 5 µM
# [42] = cisplatin combination, concentration series, at 5 µM
# [43] = measured here: combo with BGB IC20, at 0.5 µM
# [44] = measured here: combo with cisplatin IC20, at 0.5 µM
# [45] = cisplatin combination, at 0.5 µM
# [46] = measured here: BGB IC40 combination 0.05 uM, at 0.05 µM
# [47] = measured here: BGB IC40 combination, at 0.05 µM
smiles,measurement,setting,value
NC(=O)c1ncn(C2OC(CO)C(O)C2O)c1O (stereo unspecified),inhibition,[1]; [16],-12.6% (inactive)
same,inhibition,[1]; [17],-7.32%
same,inhibition,[1]; [18],-2.51%
same,inhibition,[1]; [19],-10.8%
same,inhibition,[1]; [20],-6.4%
same,inhibition,[1]; [21],-30%
same,inhibition,"[2]; BGB combo, at 5 µM",5.04%
same,inhibition,[2]; at 0.5 µM,6.65% (inactive)
same,inhibition,"[2]; cisplatin combo, at 5 µM",-12.8%
same,inhibition,[2]; [22],16.7%
same,inhibition,[2]; [23],12.5%
same,inhibition,"[2]; single agent, at 5 µM",-11%
same,inhibition,"[3]; BGB IC20 combo, at 0.005 µM",6.56%
same,inhibition,"[3]; BGB IC40 combo, at 0.005 µM",-22.2%
same,inhibition,"[3]; BGB IC40 combo, at 0.05 µM",-25%
same,inhibition,[3]; at 0.5 µM,-19.3% (inactive)
same,inhibition,"[3]; cisplatin combo, at 0.05 µM",-25%
same,inhibition,"[3]; cisplatin combo, at 0.5 µM",-21.3%
same,inhibition,"[3]; cisplatin combo, at 5 µM",9.18%
same,inhibition,[3]; [24],-10.8%
same,inhibition,[4]; at 0.5 µM,-1.69% (inactive)
same,inhibition,[4]; [19],11.9%
same,inhibition,[4]; [25],14.5%
same,inhibition,[4]; [26],1.36%
same,inhibition,[5]; at 0.5 µM,-21.2% (inactive)
same,inhibition,[5]; [27],-45.8%
same,inhibition,[5]; [28],-14%
same,inhibition,[5]; [29],-13.3%
same,inhibition,[5]; [30],26.5%
same,inhibition,"[5]; single agent, at 5 µM",4.97%
same,inhibition,[6]; at 0.5 µM,-22.6% (inactive)
same,inhibition,[6]; [31],-31.9%
same,inhibition,[6]; [32],-21.8%
same,inhibition,[7]; at 0.5 µM,-5.96% (inactive)
same,inhibition,[7]; [33],-11.6%
same,inhibition,[7]; [34],0.212%
same,inhibition,[8]; at 0.5 µM,2.16% (inactive)
same,inhibition,[8]; [35],-15.4%
same,inhibition,[8]; [36],-3.17%
same,inhibition,[9]; at 0.5 µM,-17.9% (inactive)
same,inhibition,[9]; [25],-10.4%
same,inhibition,[9]; [26],-9.64%
same,inhibition,[10]; at 0.5 µM,-15.6% (inactive)
same,inhibition,[10]; [37],-16%
same,inhibition,[10]; [38],-1.99%
same,inhibition,[10]; [39],-28.5%
same,inhibition,[10]; [40],-10.8%
same,inhibition,[11]; [41],5.96%
same,inhibition,[11]; at 0.5 µM,2.34% (inactive)
same,inhibition,[11]; [42],12.4%
same,inhibition,[12]; at 0.5 µM,-5.39% (inactive)
same,inhibition,[12]; [43],-5.58%
same,inhibition,[12]; [44],-13.5%
same,inhibition,[13]; at 0.5 µM,-0.897% (inactive)
same,inhibition,[13]; [45],6.23%
same,inhibition,"[13]; cisplatin combination, at 5 µM",-20.7%
same,inhibition,[13]; [46],5.17%
same,inhibition,"[13]; single agent, at 5 µM",-12.6%
same,inhibition,[14]; at 0.5 µM,-9.69% (inactive)
same,inhibition,"[14]; cisplatin combo, at 5 µM",0.143%
same,inhibition,[14]; [47],-17.2%
same,inhibition,[14]; [25],9.55%
same,inhibition,"[14]; single agent, at 5 µM",-31.2%
same,inhibition,[15]; at 0.5 µM,-13.2% (inactive)
same,inhibition,[15]; [22],2.45%
same,inhibition,[15]; [23],-21%
same,inhibition,"[15]; single agent, at 0.05 µM",13%
same,inhibition,"[15]; single agent, at 5 µM",22.2%
O=c1[nH]c(=S)[nH]c2nc(-c3ccccc3)c(-c3ccccc3)nc12,inhibition,[1]; [16],-4.47% (inactive)
same,inhibition,[1]; [17],-16.2%
same,inhibition,[1]; [18],-17.7%
same,inhibition,[1]; [19],-55%
same,inhibition,[1]; [20],-17.6%
same,inhibition,[1]; [21],-30.5%
same,inhibition,"[2]; BGB combo, at 5 µM",-12.8%
same,inhibition,[2]; at 0.5 µM,-3.23% (inactive)
same,inhibition,"[2]; cisplatin combo, at 5 µM",-3.41%
same,inhibition,[2]; [22],-5.44%
same,inhibition,[2]; [23],12.5%
same,inhibition,"[2]; single agent, at 5 µM",8.28%
same,inhibition,"[3]; BGB IC20 combo, at 0.005 µM",-5.97%
same,inhibition,"[3]; BGB IC40 combo, at 0.005 µM",-18.7%
same,inhibition,"[3]; BGB IC40 combo, at 0.05 µM",-15.7%
same,inhibition,[3]; at 0.5 µM,-20.3% (inactive)
same,inhibition,"[3]; cisplatin combo, at 0.05 µM",-19.8%
same,inhibition,"[3]; cisplatin combo, at 0.5 µM",-15.9%
same,inhibition,"[3]; cisplatin combo, at 5 µM",-36.6%
same,inhibition,[3]; [24],8.29%
same,inhibition,[4]; at 0.5 µM,-12.5% (inactive)
same,inhibition,[4]; [19],-14.1%
same,inhibition,[4]; [25],-36.2%
same,inhibition,[4]; [26],-28.2%
same,inhibition,[5]; at 0.5 µM,-2.11% (inactive)
same,inhibition,[5]; [27],-2.07%
same,inhibition,[5]; [28],-2.27%
same,inhibition,[5]; [29],-3.18%
same,inhibition,[5]; [30],-32%
same,inhibition,"[5]; single agent, at 5 µM",0.689%
same,inhibition,[6]; at 0.5 µM,-39.5% (inactive)
same,inhibition,[6]; [31],-21.3%
same,inhibition,[6]; [32],-56.3%
same,inhibition,[7]; at 0.5 µM,1.96% (inactive)
same,inhibition,[7]; [33],-7.2%
same,inhibition,[7]; [34],15.9%
same,inhibition,[8]; at 0.5 µM,8.37% (inactive)
same,inhibition,[8]; [35],69.6%
same,inhibition,[8]; [36],18.6%
same,inhibition,[9]; at 0.5 µM,-9.62% (inactive)
same,inhibition,[9]; [25],-6.67%
same,inhibition,[9]; [26],4.64%
same,inhibition,[10]; at 0.5 µM,-2.86% (inactive)
same,inhibition,[10]; [37],-6.6%
same,inhibition,[10]; [38],-11.7%
same,inhibition,[10]; [39],0.551%
same,inhibition,[10]; [40],-30.7%
same,inhibition,[11]; [41],8.97%
same,inhibition,[11]; at 0.5 µM,3.94% (inactive)
same,inhibition,[11]; [42],-14.9%
same,inhibition,[12]; at 0.5 µM,4.94% (inactive)
same,inhibition,[12]; [43],4.6%
same,inhibition,[12]; [44],-1.31%
same,inhibition,[13]; at 0.5 µM,-2.6% (inactive)
same,inhibition,[13]; [45],-10.5%
same,inhibition,"[13]; cisplatin combination, at 5 µM",0.186%
same,inhibition,[13]; [46],-24.1%
same,inhibition,"[13]; single agent, at 5 µM",0.55%
same,inhibition,[14]; at 0.5 µM,-2.13% (inactive)
same,inhibition,"[14]; cisplatin combo, at 5 µM",-6.02%
same,inhibition,[14]; [47],-12.2%
same,inhibition,[14]; [25],41.9%
same,inhibition,"[14]; single agent, at 5 µM",-34.1%
same,inhibition,[15]; at 0.5 µM,-17.1% (inactive)
same,inhibition,[15]; [22],-18.6%
same,inhibition,[15]; [23],-18.2%
same,inhibition,"[15]; single agent, at 0.05 µM",-5.63%
same,inhibition,"[15]; single agent, at 5 µM",-50.2%
